ELG1 repair inh – inhibitors of ELG1-dependent DNA repair in HEK293T cells; HEK293T ELG1-luciferase reporter, luminescence, 16 h; DNA damage induced by 5-fluorouridine; Potency, µM (doses to about 46.1 µM), actives largely listed as inhibitors; 2.3% of 330,000 active; AID 504467; further: nearly all actives have a fitted effect of over 55% in size
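HEK293T cells expressing luciferase-tagged ELG1 (2,000/well) received 5-Fluorouridine plus compound or DMSO for 16 hr at 37 °C. Luciferase was read by ONE-Glo luminescence after 30 min at room temperature.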
TDP1 cell noCPT – qHTS for Inhibitors of human tyrosyl-DNA phosphodiesterase 1 (TDP1): qHTS in cells in absence of CPT | DT40 Tdp1-/- hTDP1 cells, no CPT, ATP luminescence, 48 h | Potency, µM (doses to about 46.2 µM), actives largely listed as inhibitors | 15% of 420,000 active | AID 686978, 2013; further: nearly all actives have a fitted effect of over 55% in size
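Seeded 400 DT40-hTDP1 cells/well (vehicle DMSO, no 20 nM CPT); pinned compounds; ≥48 hr at 37 °C; CellTiter-Glo luminescence as viability measure.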
HT1080-NT tox – kills 2HG-producing HT-1080-NT fibrosarcoma cells; HT-1080-NT fibrosarcoma viability, CellTiter-Glo ATP luminescence, 48 h; Potency, µM (titrated, usually from 46.1 µM), actives largely listed as cytotoxic; 1.6% of 360,000 active; AID 686970;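 further: NT is the 2HG producing partner of a matched IDH1 knockdown line; nearly all actives have a fitted effect of over 55% in size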
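HT-1080-NT fibrosarcoma cells (2HG-overproducing), 750 cells/well in RPMI with 5% FBS, dosed after 2 h and incubated 48 h at 37C. CellTiter-Glo luminescence normalized to DMSO and no-cell wells; concentration-response curves fitted and classed.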
IL-1B inflam inh – blocks inflammasome-driven IL-1 beta release; THP-1 LPS/ATP IL-1B secretion, AlphaLISA, 16 h; active compounds read low; AID 743279; 4.7% of 360,000 active; activity change, % at 57.5 µM; in the data active means activity change below about -50%; inconclusive means mostly about -30% to -49%
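Secreted IL-1B measured by AlphaLISA bead assay after 16 h compound exposure of THP-1 cells; compounds (final up to 57.5 uM) added 1 h before LPS (250 ng/mL) and ATP (1.25 mM) stimulation; lower signal means less secretion.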
HT1080 IDH1KD tx – kills HT-1080 cells with IDH1 knockdown; HT-1080 IDH1 knockdown viability, ATP luminescence, 48 h; Potency, µM (titrated, usually from 46.1 µM), hits mostly cytotoxic; 2% of 360,000 active; AID 686971
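IDH1KD HT-1080 cells, 750/well, RPMI + 5% FBS; compound pinned after 2 h settling; 48 h, 37 °C; CellTiter-Glo luminescence; % activity normalised to DMSO and no-cell wells; curves fitted, classed by r2 and efficacy.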
DT40 TDP1 CPT – growth inhibition of DT40 Tdp1-/-;hTDP1 cells with camptothecin (screen for TDP1 inhibitors) | AID 686979 | Potency, µM (titrated, usually from 46.2 µM), actives largely listed as inhibitors | chicken DT40 Tdp1-/-;hTDP1 cells + 20 nM CPT, ATP luminescence, 48 h | 12% of 420,000 active; further: nearly all actives have a fitted effect of over 55% in size
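Chicken DT40 Tdp1-/- cells complemented with human TDP1, 400 cells/well, exposed to compounds plus 20 nM camptothecin for at least 48 h at 37 C; viability read as ATP content by CellTiter-Glo luminescence.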
A number is an active result; . = inactive; ? = inconclusive; / = no result shown; [ ] = remark or other dose. Hits are enriched below; roughly 19% of the tested compounds scored in any of these assays. Unless noted, the call rests on the fitted dose curve; in most records, active means well fitted curve in the direction sought with a large enough effect; inconclusive means small, poorly fitted or top-dose-only effect, or another doubt; inactive means no such curve, though single readings can be large; an effect the other way counts as inactive or inconclusive.

SMILES | ELG1 repair inh | TDP1 cell noCPT | HT1080-NT tox | IL-1B inflam inh | HT1080 IDH1KD tx | DT40 TDP1 CPT
Cc1ccc(NC(=O)C2(S(=O)(=O)c3ccc(Cl)cc3)CC2)cc1 | . | . | . | . | . | .
Cn1nc(-c2ccccc2)c(-c2nc(-c3cccc(Cl)c3)no2)c1Cl | . | ? | . | . | . | ?
O=C1c2ccccc2C(=O)c2c(NCCCN(CCO)CCO)cccc21 | . | 20.6µM | 20.6µM | -102.7 | ? | ?
Cc1ccc(N2CC(C(=O)N3CCC(C(=O)Nc4ccc(Br)cc4)CC3)CC2=O)cc1 (stereo unspecified) | . | ? | . | -61 | ? | ?
O=C(CSc1ncc(-c2ccccc2)[nH]1)Nc1cccc(O)c1 | 16µM | . | . | . | . | .
Cc1ccc(NC(=O)CN(C)S(=O)(=O)c2cccc3nsnc23)cc1C | ? | . | . | . | . | .
COc1ccccc1-c1cnc(C(O)c2ccc(Cl)cc2C)[nH]1 (stereo unspecified) | / | 18µM | . | . | ? | ?
c1ccc(OCCNc2nc(NCC3CC3)nc3cc(-c4ccccc4)sc23)cc1 | / | 5.8µM | 15µM | -106 | ? | 5.8µM
Cc1ccc(NC(=O)CC(C)S(=O)(=O)c2ccc3c(c2)NC(=O)CO3)cc1Cl (stereo unspecified) | / | 21µM | / | / | / | .
COc1ccc(CN(C(=O)Cc2c[nH]c3ccccc23)C(C(=O)NC2CCCCC2)c2ccc(C)o2)cc1 (stereo unspecified) | 20.6µM | 18.4µM | . | -58.9 | ? | ?
CC(=O)Nc1ccc(Oc2cnc3ccccc3n2)cc1 | ? | ? | 2.3µM | . | 2.6µM | ?
COc1ccccc1/C=C/C(=O)/C=C/c1ccccc1O | ? | 2.9µM | 6.5µM | -98 | 5.8µM | 2.9µM
O=C1CC(c2cccs2)c2ccc3ccccc3c2N1 (stereo unspecified) | . | . | ? | . | ? | ?
O=C(c1cc2n(n1)C(C(F)(F)F)CC(c1ccco1)N2)N1CCc2ccccc2C1 (stereo unspecified) | ? | 18µM | . | . | ? | ?
Cc1cc2c(cc1C)C(c1cccc(F)c1)CC(=O)N2 (stereo unspecified) | . | 16.4µM | . | . | . | ?
O=C1C=C(c2ccc(-c3ccccc3)cc2)C[C@@H](c2ccc(F)cc2)C1 | ? | ? | . | . | . | 18µM
CO/N=C(\C(=O)N[C@@H]1C(=O)N2C(C(=O)O)=C(CSC(=O)c3ccco3)CS[C@H]12)c1csc(N)n1 | / | . | / | / | / | .
O=S1(=O)N[C@@H](Cc2ccccc2)COc2cc(N3CCC[C@@H]3CO)ccc21 | / | 16µM | . | . | ? | ?
CC(C)OCCCN1CC(=O)N2C(c3ccccc3)c3[nH]c4ccccc4c3C[C@H]2C1=O (stereo partly specified) | . | ? | . | -62 | . | ?
CCOC(=O)c1oc2ccccc2c1NC(=O)c1ccccc1OC | ? | ? | .[9.24 µM] | ? | ? | ?
CCOc1ccc(Oc2ccc(NC(=O)CSc3nncn3C)cc2)cc1 | . | . | . | . | . | .
COc1ccc(S(=O)(=O)/N=C2/NC(=O)/C(=C/c3ccco3)S2)cc1 | . | . | . | . | . | .
Cc1ccc(-c2cc(N)n(-c3ccc(C)cc3)n2)cc1 | ? | ? | . | . | . | ?
O=C(c1ccc(S(=O)(=O)NCc2ccco2)cc1)N1CCN(Cc2ccc3c(c2)OCO3)CC1 | ? | 16µM | . | . | . | ?
CC(C)(C)OC(=O)[C@H](Cc1ccccc1)NC(=O)c1nc[nH]c1C(=O)NCCCCCN | . | ? | . | . | . | .
O=C(Nc1nc(-c2cccs2)c(-c2ccccc2)s1)c1ccco1 | . | ? | . | -53.6 | . | .
Cc1ccc2c(=O)cc(C(=O)Nc3ccc(S(=O)(=O)N4CCCCCC4)cc3)oc2c1C | / | 15µM | / | / | / | ?
CC(C)Oc1ccc2c(c1)OC(c1ccccc1)(C(F)(F)F)NC2=O (stereo unspecified) | . | 25.9µM | . | . | . | ?
O=C1NC(Cc2c[nH]c3ccccc23)C(=O)N1Cc1cccc2ccccc12 (stereo unspecified) | . | ? | ? | -101 | ? | .
Cc1csc2nc(CNS(=O)(=O)c3ccc(-c4ccccc4)cc3)cn12 | ? | 18µM | ? | . | . | ?
